# Measured values published in PubChem BioAssay (NCATS).
# Records with an inconclusive call do not appear. A number with no mark means an inactive call. Calls of active or inactive are those of the source. Calls come from the whole dose curve; tested in HEK293 reporter line.
# Test: qHTS for Inhibitors of the Functional Ribonucleoprotein Complex (vRNP) of Lassa (LASV) Arenavirus: LASV Primary Screen - GLuc reporter signal (AID 1347082); note: nearly all actives have a fitted effect of over 60% in size
# Details: LASV minigenome vRNP, Gaussia luciferase reporter; series mostly up to 57.5 µM; activity change, negative = inhibition: at the top concentration
# % is set by controls: 0 for no effect and ±100 for the full control effect; potency is the fitted concentration of half-maximal effect.
SMILES,Potency,"activity change, negative = inhibition"
COc1ccc(-c2ccc3c(N4CCOCC4)nc(N4C[C@@H](C)O[C@@H](C)C4)nc3n2)cc1CO,0.344 µM (active),–
COc1cc(OC2CCN(C)CC2)ccc1Nc1ncc2c(n1)n(C1CCCC1)c(=O)n2C,–,-21.4%
O=C(Nc1ccc(OC(F)(F)F)cc1)c1sccc1NCc1ccnc2ccccc12,–,13.9%
CC(NCc1ccc2c(c1)nc(NC(=O)c1ccc(-c3cn[nH]c3)s1)n2CC(C)(C)O)C(C)(C)C (stereo not drawn),1.93 µM (active),–
Cc1cnc(Nc2ccc(F)cc2Cl)nc1-c1c[nH]c(C(=O)N[C@H](CO)c2cccc(Cl)c2)c1,19.3 µM (active),–
OCCCc1ccccc1,inactive,–
CC(C)(C)c1cnc(CSc2cnc(NC(=O)C3CCNCC3)s2)o1,6.11 µM (active),–
Brc1ccccc1-c1ccccc1,–,11.7% [at 115 µM]
O=C(Nc1cc(Cl)cc2c1[nH]c1cnccc12)c1cccnc1,24.3 µM (active),–
CCCCC(CC)COC(=O)c1ccccc1C(=O)O (stereo not drawn),–,-9.28% [at 115 µM]
COc1c(N2CCNC(C)C2)c(F)cc2c(=O)c(C(=O)O)cn(C3CC3)c12 (stereo not drawn),inactive,–
COc1ccc(CCN2CCN(CCCc3ccccc3)CC2)cc1OC,–,4.09%
Nc1nc2ccc([N+](=O)[O-])cc2s1,–,-37.9% [at 115 µM]
Cc1c(C(=O)Nc2ccc(N3C[C@@H](C)O[C@@H](C)C3)nc2)cccc1-c1ccc(OC(F)(F)F)cc1,–,17.1%
Cc1ccc(C(=O)Nc2cccc(C(F)(F)F)c2)cc1-c1ccc2nc(NCCN3CCOCC3)ncc2c1,10.9 µM (active),–
CC(=O)OCCN1C(=O)c2c(C)nc3ccc(S(=O)(=O)N4CCOCC4)cc3c2C1=O,–,9.5%
C=C1C(=CC=C2CCC[C@]3(C)[C@@H]([C@H](C)C=C[C@H](C)C(C)C)CC[C@@H]23)C[C@@H](O)C[C@@H]1O,–,15.2%
O=C(O)[C@@H](c1ccc(OCc2ccc3ccccc3n2)cc1)C1CCCC1,–,0.425%
CCCCOCCOc1nc(-c2ccc(C(=O)O)c(F)c2)sc1C,–,-5.49%
COc1cc2c(cc1OC)C(=O)CC2,–,-5.37%

SMILES,Potency,"activity change, negative = inhibition"
CCN(CC)CCn1c(=O)c(Cc2ccc(OC)cc2)nc2ccccc21,inactive,–
CCOc1cc2ncc(C#N)c(Nc3ccc(F)c(Cl)c3)c2cc1NC(=O)C=CCN(C)C,10.9 µM (active),–
COc1ccc2c(c1)CC[C@@H](CN(C)CC(=O)O)[C@H]2c1ccccc1,–,-30%
C1=CCOCc2cc(ccc2OCCN2CCCC2)Nc2nccc(n2)-c2cccc(c2)OCC1,12.2 µM (active),–
CC(C)OC(=O)c1cc(C(=O)OC(C)C)cc([N+](=O)[O-])c1,–,-16.3% [at 115 µM]
Cc1cc(Nc2nc(N[C@@H](C)c3ncc(F)cn3)ncc2Cl)n[nH]1,–,-4.74%
CCCCCCCCCCCCCC(=O)OC(C)C,–,6.43%
CCCCCCCC(=O)OCC(O)CO (stereo not drawn),–,-0.286%
CNC(=O)c1cc(Oc2ccc(NC(=O)Nc3cc(C(C)(C)C)nn3-c3ccc4ncccc4c3)c(F)c2)ccn1,7.69 µM (active),–
NC(=O)c1ccc(N(C(N)=O)c2c(F)cccc2F)nc1-c1ccc(F)cc1F,–,-30.7%
CCCCCCCCCCC(CO)CCCCCCCC (stereo not drawn),–,12.9%
Cc1ccc(C(N)=O)cc1Nc1nccc(-c2cn(C(C)C)c3cnccc23)n1,24.3 µM (active),–
C[C@@]12O[C@@H](C[C@]1(O)CO)n1c3ccccc3c3c4c(c5c6ccccc6n2c5c31)CNC4=O,9.68 µM (active),–
COc1ccc(CC2SC(=O)NC2=O)cc1C(=O)NCc1ccc(C(F)(F)F)cc1 (stereo not drawn),–,-17.1%
CCN(CC)CCOc1ccc(Nc2ncc3cc(-c4c(Cl)cccc4Cl)c(=O)n(C)c3n2)cc1,1.93 µM (active),–
COc1cc2c(cc1OC)CC(=O)N(CCCN(C)C[C@H]1Cc3cc(OC)c(OC)cc31)CC2,–,-12%
CS(=O)(=O)Oc1ccc2c(NC(N)=O)c(C(=O)c3ccc(Cl)cc3Cl)oc2c1,–,-25%
CC1(C)Cc2c(-c3ccccc3)c(-c3ccc(Cl)cc3)c(CC(=O)O)n2C1,–,-14.6%
O=C(NCCS(=O)(=O)c1ccc(C(F)(F)F)cn1)c1ccc(Cl)cc1,–,22.1%

# Test: qHTS for Inhibitors of the Functional Ribonucleoprotein Complex (vRNP) of Lassa (LASV) Arenavirus: Viability assay - alamar blue signal for LASV Primary Screen (AID 1347083); note: nearly all actives have a fitted effect of over 80% in size
# Details: cell viability, alamar blue fluorescence (LASV minigenome counter-screen); series mostly up to 57.5 µM; activity change, negative = reduced viability: at the top concentration
SMILES,Potency,"activity change, negative = reduced viability"
COc1ccc(-c2ccc3c(N4CCOCC4)nc(N4C[C@@H](C)O[C@@H](C)C4)nc3n2)cc1CO,0.243 µM (active),–
COc1cc(OC2CCN(C)CC2)ccc1Nc1ncc2c(n1)n(C1CCCC1)c(=O)n2C,24.3 µM (active),–
O=C(Nc1ccc(OC(F)(F)F)cc1)c1sccc1NCc1ccnc2ccccc12,–,-3.67%
CC(NCc1ccc2c(c1)nc(NC(=O)c1ccc(-c3cn[nH]c3)s1)n2CC(C)(C)O)C(C)(C)C (stereo not drawn),0.485 µM (active),–
Cc1cnc(Nc2ccc(F)cc2Cl)nc1-c1c[nH]c(C(=O)N[C@H](CO)c2cccc(Cl)c2)c1,15.3 µM (active),–
OCCCc1ccccc1,inactive,–
CC(C)(C)c1cnc(CSc2cnc(NC(=O)C3CCNCC3)s2)o1,0.968 µM (active),–
Brc1ccccc1-c1ccccc1,–,9.3% [at 115 µM]
O=C(Nc1cc(Cl)cc2c1[nH]c1cnccc12)c1cccnc1,21.7 µM (active),–
CCCCC(CC)COC(=O)c1ccccc1C(=O)O (stereo not drawn),–,14.9% [at 115 µM]
COc1c(N2CCNC(C)C2)c(F)cc2c(=O)c(C(=O)O)cn(C3CC3)c12 (stereo not drawn),inactive,–
COc1ccc(CCN2CCN(CCCc3ccccc3)CC2)cc1OC,–,-3.95%
Nc1nc2ccc([N+](=O)[O-])cc2s1,–,-16.6% [at 115 µM]
Cc1c(C(=O)Nc2ccc(N3C[C@@H](C)O[C@@H](C)C3)nc2)cccc1-c1ccc(OC(F)(F)F)cc1,–,27%
Cc1ccc(C(=O)Nc2cccc(C(F)(F)F)c2)cc1-c1ccc2nc(NCCN3CCOCC3)ncc2c1,13.7 µM (active),–
CC(=O)OCCN1C(=O)c2c(C)nc3ccc(S(=O)(=O)N4CCOCC4)cc3c2C1=O,–,0.964%
C=C1C(=CC=C2CCC[C@]3(C)[C@@H]([C@H](C)C=C[C@H](C)C(C)C)CC[C@@H]23)C[C@@H](O)C[C@@H]1O,13.7 µM (active),–
O=C(O)[C@@H](c1ccc(OCc2ccc3ccccc3n2)cc1)C1CCCC1,–,6.06%
CCCCOCCOc1nc(-c2ccc(C(=O)O)c(F)c2)sc1C,–,-2.62%
COc1cc2c(cc1OC)C(=O)CC2,–,-2.38%

SMILES,Potency,"activity change, negative = reduced viability"
CCN(CC)CCn1c(=O)c(Cc2ccc(OC)cc2)nc2ccccc21,inactive,–
CCOc1cc2ncc(C#N)c(Nc3ccc(F)c(Cl)c3)c2cc1NC(=O)C=CCN(C)C,1.93 µM (active),–
COc1ccc2c(c1)CC[C@@H](CN(C)CC(=O)O)[C@H]2c1ccccc1,10.9 µM (active),–
C1=CCOCc2cc(ccc2OCCN2CCCC2)Nc2nccc(n2)-c2cccc(c2)OCC1,7.69 µM (active),–
CC(C)OC(=O)c1cc(C(=O)OC(C)C)cc([N+](=O)[O-])c1,–,-7.94% [at 115 µM]
Cc1cc(Nc2nc(N[C@@H](C)c3ncc(F)cn3)ncc2Cl)n[nH]1,–,-8.8%
CCCCCCCCCCCCCC(=O)OC(C)C,–,7.34%
CCCCCCCC(=O)OCC(O)CO (stereo not drawn),–,-5.18%
CNC(=O)c1cc(Oc2ccc(NC(=O)Nc3cc(C(C)(C)C)nn3-c3ccc4ncccc4c3)c(F)c2)ccn1,19.3 µM (active),–
NC(=O)c1ccc(N(C(N)=O)c2c(F)cccc2F)nc1-c1ccc(F)cc1F,34.3 µM (active),–
CCCCCCCCCCC(CO)CCCCCCCC (stereo not drawn),–,6.54%
Cc1ccc(C(N)=O)cc1Nc1nccc(-c2cn(C(C)C)c3cnccc23)n1,15.3 µM (active),–
C[C@@]12O[C@@H](C[C@]1(O)CO)n1c3ccccc3c3c4c(c5c6ccccc6n2c5c31)CNC4=O,0.432 µM (active),–
COc1ccc(CC2SC(=O)NC2=O)cc1C(=O)NCc1ccc(C(F)(F)F)cc1 (stereo not drawn),–,-11.6%
CCN(CC)CCOc1ccc(Nc2ncc3cc(-c4c(Cl)cccc4Cl)c(=O)n(C)c3n2)cc1,0.0306 µM (active),–
COc1cc2c(cc1OC)CC(=O)N(CCCN(C)C[C@H]1Cc3cc(OC)c(OC)cc31)CC2,–,-15.7%
CS(=O)(=O)Oc1ccc2c(NC(N)=O)c(C(=O)c3ccc(Cl)cc3Cl)oc2c1,27.3 µM (active),–
CC1(C)Cc2c(-c3ccccc3)c(-c3ccc(Cl)cc3)c(CC(=O)O)n2C1,–,-1.45%
O=C(NCCS(=O)(=O)c1ccc(C(F)(F)F)cn1)c1ccc(Cl)cc1,–,-6.29%
